# What was measured:
# Experiment in all cases: DAPPL (digital affinity profiling via proximity ligation, sequencing); 10 mM Tris-HCl pH 7.5, 50 mM NaCl, 1 mM DTT, 4% glycerol, room temperature, 30 min; GST-TFs on glutathione beads, 16-mer random dsDNA library, 0.1% formaldehyde crosslink after washing; high values mean tight binding
# HSF1 = HSF1 (Homo sapiens, UniProt Q00613 1-529); details: protein: recombinant; tags: N-terminal GST; chain copies: 3; dsDNA, one strand shown
# In short: (§1)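 Pools were built from human transcription factors expressed in yeast as GST fusions, captured on glutathione beads and DNA-barcoded, along with a tag-only sample. Incubation with 200 nmole of a 16-mer random double-stranded DNA library lasted 30 min at room temperature in Tris/NaCl/DTT/glycerol buffer, and was followed by washing, 0.1% formaldehyde crosslinking, proximity ligation, PCR amplification and Illumina NextSeq500 sequencing. Binding signal is the quotient of each hexamer's read frequency for a factor and its frequency for the tag-only sample.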
# ELF4 = ELF4 (Homo sapiens, UniProt Q99607 1-663); details: protein: recombinant; tags: N-terminal GST; dsDNA, one strand shown
# In short: as §1
# ELK4 = molecular target: T1, ELK4 (Homo sapiens, UniProt P28324-2 1-405); details: protein: recombinant; tags: N-terminal GST; dsDNA, one strand shown
# T1 sequence: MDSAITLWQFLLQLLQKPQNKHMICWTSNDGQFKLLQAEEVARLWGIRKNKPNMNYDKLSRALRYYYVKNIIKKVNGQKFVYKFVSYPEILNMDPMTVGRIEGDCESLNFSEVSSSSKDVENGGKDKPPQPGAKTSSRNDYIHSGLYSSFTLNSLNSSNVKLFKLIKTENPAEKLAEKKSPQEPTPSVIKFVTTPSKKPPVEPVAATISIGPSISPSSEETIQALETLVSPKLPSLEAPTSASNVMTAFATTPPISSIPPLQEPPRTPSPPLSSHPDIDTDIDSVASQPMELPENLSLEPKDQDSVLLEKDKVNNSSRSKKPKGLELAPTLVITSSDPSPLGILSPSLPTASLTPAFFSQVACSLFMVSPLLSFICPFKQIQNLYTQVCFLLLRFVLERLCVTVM
# In short: as §1
# ETV2 = molecular target: T2, ETV2 (Homo sapiens, UniProt O00321 1-342); details: protein: recombinant; tags: N-terminal GST; dsDNA, one strand shown
# T2 sequence: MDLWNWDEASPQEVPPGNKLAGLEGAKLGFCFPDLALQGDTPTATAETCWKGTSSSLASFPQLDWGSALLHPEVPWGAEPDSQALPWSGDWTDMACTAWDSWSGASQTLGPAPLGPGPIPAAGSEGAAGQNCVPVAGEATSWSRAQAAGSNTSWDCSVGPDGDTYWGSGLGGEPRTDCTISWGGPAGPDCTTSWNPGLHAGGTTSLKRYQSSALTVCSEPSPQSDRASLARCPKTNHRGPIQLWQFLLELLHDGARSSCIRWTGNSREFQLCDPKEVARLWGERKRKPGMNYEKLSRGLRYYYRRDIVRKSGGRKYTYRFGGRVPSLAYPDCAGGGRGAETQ
# In short: as §1
# CRX = CRX (Homo sapiens, UniProt O43186 1-299); details: protein: recombinant; tags: N-terminal GST; dsDNA, one strand shown
# In short: as §1
# ETV1 = ETV1 (Homo sapiens, UniProt P50549 1-477); details: protein: recombinant; tags: N-terminal GST; dsDNA, one strand shown
# In short: as §1
# GABPA = molecular target: T3, GABPA (Homo sapiens, UniProt Q06546 1-454); details: protein: recombinant; tags: N-terminal GST; dsDNA, one strand shown
# T3 sequence: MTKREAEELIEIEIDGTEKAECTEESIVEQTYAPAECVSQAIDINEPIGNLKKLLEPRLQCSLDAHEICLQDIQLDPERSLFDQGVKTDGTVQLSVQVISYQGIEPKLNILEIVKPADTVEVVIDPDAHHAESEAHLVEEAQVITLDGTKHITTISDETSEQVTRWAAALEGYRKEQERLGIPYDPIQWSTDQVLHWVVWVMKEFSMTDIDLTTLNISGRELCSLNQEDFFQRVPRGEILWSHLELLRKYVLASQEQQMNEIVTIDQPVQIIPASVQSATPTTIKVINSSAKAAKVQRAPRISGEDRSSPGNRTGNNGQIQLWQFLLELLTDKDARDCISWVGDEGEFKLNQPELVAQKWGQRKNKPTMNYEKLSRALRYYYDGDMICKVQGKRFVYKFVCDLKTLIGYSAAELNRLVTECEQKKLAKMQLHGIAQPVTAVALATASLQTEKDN
# In short: as §1
# ERF = molecular target: T4, ERF (Homo sapiens, UniProt P50548 1-548); details: protein: recombinant; tags: N-terminal GST; dsDNA, one strand shown
# T4 sequence: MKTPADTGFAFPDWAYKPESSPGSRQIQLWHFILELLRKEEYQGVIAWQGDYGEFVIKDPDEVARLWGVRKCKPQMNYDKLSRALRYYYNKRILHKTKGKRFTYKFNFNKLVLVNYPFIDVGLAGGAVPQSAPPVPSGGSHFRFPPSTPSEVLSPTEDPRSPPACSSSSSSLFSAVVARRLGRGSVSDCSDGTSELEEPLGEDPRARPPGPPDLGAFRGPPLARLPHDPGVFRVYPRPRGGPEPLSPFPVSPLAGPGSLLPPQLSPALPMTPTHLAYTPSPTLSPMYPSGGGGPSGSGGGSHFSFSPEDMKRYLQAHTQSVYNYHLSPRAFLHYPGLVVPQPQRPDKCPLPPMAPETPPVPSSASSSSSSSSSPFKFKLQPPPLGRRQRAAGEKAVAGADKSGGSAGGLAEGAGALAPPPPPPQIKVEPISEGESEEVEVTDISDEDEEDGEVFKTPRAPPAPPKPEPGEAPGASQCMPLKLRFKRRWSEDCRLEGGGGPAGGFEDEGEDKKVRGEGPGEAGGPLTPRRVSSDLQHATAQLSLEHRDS
# In short: as §1
# ETS2 = molecular target: T5, ETS2 (Homo sapiens, UniProt P15036 1-469); details: protein: recombinant; tags: N-terminal GST; dsDNA, one strand shown
# T5 sequence: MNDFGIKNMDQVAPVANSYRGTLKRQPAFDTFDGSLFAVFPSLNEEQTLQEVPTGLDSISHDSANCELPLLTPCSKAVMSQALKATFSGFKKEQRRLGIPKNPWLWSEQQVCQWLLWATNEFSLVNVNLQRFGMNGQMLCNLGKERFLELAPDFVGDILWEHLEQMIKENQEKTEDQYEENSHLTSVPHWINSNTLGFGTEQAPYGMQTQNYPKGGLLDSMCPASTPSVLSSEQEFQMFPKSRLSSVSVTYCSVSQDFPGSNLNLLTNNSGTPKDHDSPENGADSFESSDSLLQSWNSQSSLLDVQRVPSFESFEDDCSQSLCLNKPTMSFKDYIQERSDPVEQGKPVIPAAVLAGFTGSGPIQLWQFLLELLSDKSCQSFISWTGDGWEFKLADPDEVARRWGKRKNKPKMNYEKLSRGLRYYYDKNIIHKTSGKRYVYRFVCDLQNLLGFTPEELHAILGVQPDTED
# In short: as §1
# ETV7 = molecular target: T6, ETV7 (Homo sapiens, UniProt Q9Y603 1-341); details: protein: recombinant; tags: N-terminal GST; dsDNA, one strand shown
# T6 sequence: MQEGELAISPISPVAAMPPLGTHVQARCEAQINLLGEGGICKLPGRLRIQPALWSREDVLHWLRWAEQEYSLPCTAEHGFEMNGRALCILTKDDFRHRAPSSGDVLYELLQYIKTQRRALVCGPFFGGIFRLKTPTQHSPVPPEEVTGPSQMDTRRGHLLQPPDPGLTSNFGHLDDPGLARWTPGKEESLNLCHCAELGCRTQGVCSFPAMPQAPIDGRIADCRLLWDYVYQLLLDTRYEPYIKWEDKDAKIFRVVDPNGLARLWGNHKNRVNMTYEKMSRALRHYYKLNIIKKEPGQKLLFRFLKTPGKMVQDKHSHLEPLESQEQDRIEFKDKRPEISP
# In short: as §1
# Chain of HSF1 (Q00613 whole entry, the tested form may be a part): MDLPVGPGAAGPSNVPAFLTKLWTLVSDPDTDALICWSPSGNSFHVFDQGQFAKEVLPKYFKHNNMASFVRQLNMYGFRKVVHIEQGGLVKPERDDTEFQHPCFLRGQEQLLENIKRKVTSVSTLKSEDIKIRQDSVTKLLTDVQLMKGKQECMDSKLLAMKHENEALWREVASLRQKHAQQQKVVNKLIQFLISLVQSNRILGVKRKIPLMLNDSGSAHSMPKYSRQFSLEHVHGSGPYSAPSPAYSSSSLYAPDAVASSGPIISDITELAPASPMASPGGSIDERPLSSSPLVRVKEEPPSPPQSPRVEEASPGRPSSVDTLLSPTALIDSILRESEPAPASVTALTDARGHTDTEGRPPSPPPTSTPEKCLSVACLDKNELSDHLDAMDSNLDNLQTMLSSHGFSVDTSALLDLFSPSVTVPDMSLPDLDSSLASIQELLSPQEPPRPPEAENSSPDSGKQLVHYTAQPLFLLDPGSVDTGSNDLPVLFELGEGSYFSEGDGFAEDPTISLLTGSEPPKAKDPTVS
# Chain of CRX (O43186 whole entry): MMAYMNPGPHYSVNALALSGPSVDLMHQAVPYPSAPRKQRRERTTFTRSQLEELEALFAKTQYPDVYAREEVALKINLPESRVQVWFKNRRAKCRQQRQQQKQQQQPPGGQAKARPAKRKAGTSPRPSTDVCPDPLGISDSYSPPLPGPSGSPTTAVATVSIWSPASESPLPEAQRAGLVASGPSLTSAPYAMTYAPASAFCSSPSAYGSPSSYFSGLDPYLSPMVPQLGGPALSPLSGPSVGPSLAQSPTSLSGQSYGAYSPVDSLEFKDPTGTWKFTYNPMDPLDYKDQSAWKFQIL
# Chain of ETV1 (P50549 whole entry): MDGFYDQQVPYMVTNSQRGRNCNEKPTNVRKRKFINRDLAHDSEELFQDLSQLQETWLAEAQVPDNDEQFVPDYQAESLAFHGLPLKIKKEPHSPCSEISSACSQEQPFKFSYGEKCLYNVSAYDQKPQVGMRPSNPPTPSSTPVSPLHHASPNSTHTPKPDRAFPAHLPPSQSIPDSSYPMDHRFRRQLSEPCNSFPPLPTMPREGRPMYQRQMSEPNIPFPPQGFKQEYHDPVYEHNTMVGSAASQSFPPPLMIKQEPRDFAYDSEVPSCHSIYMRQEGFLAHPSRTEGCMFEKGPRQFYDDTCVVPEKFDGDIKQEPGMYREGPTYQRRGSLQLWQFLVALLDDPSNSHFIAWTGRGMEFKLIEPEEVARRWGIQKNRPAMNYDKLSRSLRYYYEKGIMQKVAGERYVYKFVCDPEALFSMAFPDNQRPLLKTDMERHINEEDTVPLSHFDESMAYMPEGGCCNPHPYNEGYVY
# Chain of ELF4 (Q99607 whole entry): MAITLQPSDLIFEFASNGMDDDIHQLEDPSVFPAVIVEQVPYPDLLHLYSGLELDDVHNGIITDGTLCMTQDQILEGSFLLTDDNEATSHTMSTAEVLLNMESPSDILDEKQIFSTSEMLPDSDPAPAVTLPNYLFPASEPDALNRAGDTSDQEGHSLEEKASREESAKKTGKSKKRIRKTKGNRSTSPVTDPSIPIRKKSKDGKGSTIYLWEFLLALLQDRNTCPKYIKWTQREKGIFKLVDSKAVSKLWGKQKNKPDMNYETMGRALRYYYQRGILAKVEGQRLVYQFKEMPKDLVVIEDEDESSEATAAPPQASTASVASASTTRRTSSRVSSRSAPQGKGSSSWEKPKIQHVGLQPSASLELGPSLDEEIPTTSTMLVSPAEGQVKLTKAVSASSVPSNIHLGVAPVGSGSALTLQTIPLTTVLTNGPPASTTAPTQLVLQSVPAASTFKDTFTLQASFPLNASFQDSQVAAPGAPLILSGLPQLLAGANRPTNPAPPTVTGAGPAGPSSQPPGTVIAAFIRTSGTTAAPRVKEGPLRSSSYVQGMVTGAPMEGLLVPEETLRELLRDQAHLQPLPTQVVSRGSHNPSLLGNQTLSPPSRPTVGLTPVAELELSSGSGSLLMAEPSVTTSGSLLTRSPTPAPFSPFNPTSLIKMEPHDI
Sequence,binding signal (HSF1),binding signal (ELF4),binding signal (ELK4),binding signal (ETV2),binding signal (CRX),binding signal (ETV1),binding signal (GABPA),binding signal (ERF),binding signal (ETS2),binding signal (ETV7)
AGGGTT,"1.02 fold enrichment (6-mer frequency, TF over GST control)","1.03 fold enrichment (6-mer frequency, TF over GST control)","1.14 fold enrichment (6-mer frequency, TF over GST control)","1.03 fold enrichment (6-mer frequency, TF over GST control)","1.06 fold enrichment (6-mer frequency, TF over GST control)","1.01 fold enrichment (6-mer frequency, TF over GST control)",,,,
ATCAGA,"1.09 fold enrichment (6-mer frequency, TF over GST control)",,"1.05 fold enrichment (6-mer frequency, TF over GST control)",,"1.25 fold enrichment (6-mer frequency, TF over GST control)",,"1.11 fold enrichment (6-mer frequency, TF over GST control)",,,
GCCTAG,"1.21 fold enrichment (6-mer frequency, TF over GST control)",,"1.03 fold enrichment (6-mer frequency, TF over GST control)","1.08 fold enrichment (6-mer frequency, TF over GST control)",,,"1.02 fold enrichment (6-mer frequency, TF over GST control)","1.06 fold enrichment (6-mer frequency, TF over GST control)","1 fold enrichment (6-mer frequency, TF over GST control)","1 fold enrichment (6-mer frequency, TF over GST control)"
